Source: PubChem BioAssay
WT yeast gro inh: growth inhibition of WT yeast, mitochondrial fusion screen; mitochondrial fusion phenotypic screen, WT strain; inhibition, % at 10 µM; 190,000 compounds, 2.1% hits; AID 1362; in the data active means inhibition above about 58%; tested in S. cerevisiae
L major viab: reduces viability of Leishmania major promastigotes | resazurin fluorescence viability | inhibition, % at 10 µM | 200,000 compounds, 9% hits; in the data active means inhibition above about 50%;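 further: promastigotes grown with compound for 44 hours at 28 °C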
CHOP inhibitor: CHOP inhibition in unfolded protein response; AID 2732; inhibition, % at 10 µM; 220,000 compounds, 3.8% hits; CHO-K1 CHOP-promoter luciferase, tunicamycin-induced, 15-18 h;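 active means compounds that reduced the stress-induced luciferase reporter signal by more than about 70% of percent inhibition, limit read from the data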;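 further: 0% = tunicamycin plus vehicle and 100% = wells without tunicamycin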
RAM network inh: yeast RAM network inhibition. S. cerevisiae dse1pr::URA3 reporter, 5-FOA growth OD615, 2 d; analog-sensitive cbk1-as2 kinase mutant strain. inhibition, % at 50 µM. 190,000 compounds, 1.8% hits. AID 868;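 active means inhibition above a set limit, 3 SD over mean compound inhibition, cut at about 8.4% in these data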;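 further: 0% = DMSO-only wells with no growth and 100% = 10 µM 1-NA-PP1 full growth; inhibition rescues growth on 5-FOA so higher OD means more RAM inhibition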
* marks the source's active call; other numbers are inactive results. Shown are actives, neighbours in structure and some others; about 13% of the full set was active somewhere.

`COc1ccc(-c2cnnn2-c2ccc(NC(=O)c3ccco3)cc2)cc1OC` gave WT yeast gro inh 15, L major viab 6, CHOP inhibitor 15 and RAM network inh 0.
Screening CCOc1cccc2c1OC(c1cc(OC)c(OC)c(OC)c1)N1N=C(c3ccc(C)o3)CC21 (stereo unspecified) returned WT yeast gro inh 21, L major viab 10, CHOP inhibitor 4 and RAM network inh 2.
Screening CC(CCc1ccccc1)NC(=O)CN1C(=O)NC2(CCCCC2)C1=O (stereo unspecified) returned WT yeast gro inh -17, L major viab 8, CHOP inhibitor 5 and RAM network inh 0.
For CC1CCCC(C)N1C(=O)COC(=O)C(Cc1ccccc1)NC(=O)c1cccs1 (stereo unspecified) the results were WT yeast gro inh -13, L major viab 1, CHOP inhibitor 25 and RAM network inh 1.
For CCOC(=O)c1c(C)n(C)c2ccc(OC)c([N+](=O)[O-])c12 the results were WT yeast gro inh -15, L major viab -3, CHOP inhibitor -8 and RAM network inh 0.
Screening Cc1sc2nc(SCC(=O)c3cc(C)n(CC4CCCO4)c3C)n(C(C)C)c(=O)c2c1C (stereo unspecified) returned WT yeast gro inh 25, L major viab 17, CHOP inhibitor 28 and RAM network inh 3.
`O=C1c2ccccc2-c2nnc(-c3ccc(F)cc3)cc21` gave WT yeast gro inh 35, L major viab 15, CHOP inhibitor 18 and RAM network inh 2.
CCOC(=O)C1CCN(S(=O)(=O)c2ccc(-c3nc4ccccc4s3)s2)CC1 was read as WT yeast gro inh -9, L major viab -1, CHOP inhibitor 45 and RAM network inh 8.4*.
Screening COc1ccc(/C=N/NC(=O)c2csc(-n3nc(C)cc3C(F)(F)F)n2)cc1 returned WT yeast gro inh -5, L major viab -3, CHOP inhibitor 79* and RAM network inh -1.
OC(COc1ccc2cc(Br)ccc2c1)CN1CCCC1 (stereo unspecified) was read as WT yeast gro inh 20, L major viab 100*, CHOP inhibitor 5 and RAM network inh -2.
For O=C(N/N=C/c1ccc(O)c(O)c1)c1cccc(S(=O)(=O)N2CCCCC2)c1 the results were WT yeast gro inh -7, L major viab 10, CHOP inhibitor -3 and RAM network inh 0.
NC(=O)N/N=C/c1ccccc1OCC(=O)NCc1ccccc1 was read as WT yeast gro inh -2, L major viab -5, CHOP inhibitor 2 and RAM network inh 0.
Cc1noc(C)c1S(=O)(=O)NCCN1CCN(c2ccccc2)CC1 was read as WT yeast gro inh -7, L major viab -2, CHOP inhibitor -18 and RAM network inh 1.
O=C(Nc1nnc(-c2ccc3c(c2)CCCC3)o1)c1c(F)cccc1F was read as WT yeast gro inh 56, L major viab -8, CHOP inhibitor 13 and RAM network inh 1.
For Cc1cc(/C=N/Nc2nc(N)ncc2[N+](=O)[O-])c(C)n1-c1ccccc1F the results were CHOP inhibitor 80*.
`Cn1c(SCC(=O)N/N=C/c2ccc([N+](=O)[O-])s2)nnc1-c1ccc(Cl)cc1` gave WT yeast gro inh 85, L major viab 100*, CHOP inhibitor -13 and RAM network inh -1.
Screening O=C(CSc1nc2cc(Cl)ccc2s1)NCc1ccc2c(c1)OCO2 returned WT yeast gro inh -6, L major viab 76*, CHOP inhibitor -10 and RAM network inh 10*.
COc1cc(NC(=O)c2n[nH]c(=O)c3ccccc23)cc(OC)c1 was read as CHOP inhibitor 17.
CCOC(=O)C1=C(C)N=c2s/c(=C\c3ccc(OC(C)=O)c(OCC)c3)c(=O)n2C1/C=C/c1ccccc1 (stereo unspecified) was read as WT yeast gro inh -12, L major viab 49, CHOP inhibitor -27 and RAM network inh 6.
For CCCC12CN3CCN(CC(C3)/C1=N\NC(=O)c1ccc(C(C)(C)C)cc1)C2 the results were WT yeast gro inh 98*, L major viab -5, CHOP inhibitor 2 and RAM network inh 3.
For COC(=O)c1ccccc1Sc1ncnc2onc(C)c12 the results were WT yeast gro inh 27, L major viab 57*, CHOP inhibitor -41 and RAM network inh 3.
`O=C(Nc1ccc(Cl)cc1Cl)NC1CCCC1` gave WT yeast gro inh 13, L major viab -6, CHOP inhibitor -6 and RAM network inh 3.
For CC1=C(C#N)C(=O)NC(=O)/C1=C\c1ccc(-c2ccc(C)cc2[N+](=O)[O-])o1 the results were WT yeast gro inh 1, L major viab 4, CHOP inhibitor -1 and RAM network inh 0.
O=C1CC(C(=O)NCc2ccccc2)C2(CCCC2)O1 (stereo unspecified) was read as WT yeast gro inh 65*, L major viab -5, CHOP inhibitor -4 and RAM network inh 2.
`CC(C)(C)c1ccc(/C=N/NC(=S)NC2CCCCC2)cc1` gave WT yeast gro inh 45, L major viab 30, CHOP inhibitor 72* and RAM network inh 5.
Screening CCOC(=O)C1CCN(C(=O)c2ccccc2NS(=O)(=O)c2ccc(F)cc2)CC1 returned WT yeast gro inh 11, L major viab 53*, CHOP inhibitor -6 and RAM network inh 1.
For OCc1nc2ccccc2n1/N=C/c1cccs1 the results were CHOP inhibitor -1.
`CCc1nnc(NC(=O)C2(C)COC(c3ccc(OC)cc3)OC2)s1` (stereo unspecified) gave WT yeast gro inh -5, L major viab 5, CHOP inhibitor -27 and RAM network inh 0.
`CSc1nc2ccc(NS(=O)(=O)c3cccc(Cl)c3Cl)cc2s1` gave WT yeast gro inh 81*, L major viab -6, CHOP inhibitor 32 and RAM network inh 3.
CCOC(=O)/C(C#N)=C1\Nc2ccccc2N=C1N(CC(C)C)CC(C)C was read as WT yeast gro inh 76*, L major viab 81*, CHOP inhibitor 77* and RAM network inh 8.9*.
`CCN(CC1COc2ccccc2O1)C(=S)NC1CC2CCC1C2` (stereo unspecified) gave WT yeast gro inh 67*, L major viab 29, CHOP inhibitor 7 and RAM network inh 4.
N.N.N.N.N.N.N.N.N.N.N.N.N.N.O.O.[Cl-].[Cl-].[Cl-].[Cl-].[Cl-].[Cl-].[Ru+4].[Ru+5].[Ru+5] was read as CHOP inhibitor -15.
CN(C)C(CNC(=S)Nc1ccccc1Cl)c1cccnc1 (stereo unspecified) was read as WT yeast gro inh 14, L major viab 4, CHOP inhibitor -6 and RAM network inh -1.
For CC1CC(=O)c2c(cc3c(-c4c(O)cc(O)c5c(O)c6c(cc45)OC(C)CC6=O)c(O)cc(O)c3c2O)O1 (stereo unspecified) the results were WT yeast gro inh 25, L major viab -3, CHOP inhibitor 82* and RAM network inh 9.4*.
Screening O=C(c1ccccc1)C(Nc1ccccn1)c1ccccc1 (stereo unspecified) returned WT yeast gro inh 5, L major viab 27, CHOP inhibitor 34 and RAM network inh -1.
`CCOc1ccc2[nH]c(=O)c(CN(Cc3cccs3)Cc3nnnn3C(C)(C)C)cc2c1` gave WT yeast gro inh 20, L major viab 73*, CHOP inhibitor 96* and RAM network inh 2.
